{"source": "PubChem BioAssay AID651814", "about": "(National Center for Advancing Translational Sciences (NCATS), 2012)", "note": "Hit rate of the full screen: of about 2,100 compounds, about 590 (28%) were called active. Roughly 42% stayed inconclusive and do not appear here. The list shows a part of the results. A number with no mark means an inactive call. Calls follow the shape of the dose curve; as a rule, active = well fitted inhibition curve with a large enough effect; inconclusive = small, poorly fitted or top-dose-only effect; inactive = flat fitted curve, though single readings scatter. Potency is read from the fitted curve at half-maximal effect.", "data": [{"molecular_target": "DNA dC->dU-editing enzyme APOBEC-3F (Homo sapiens) (UniProt Q8IUX4)", "sequence (Q8IUX4 whole entry, looked up)": "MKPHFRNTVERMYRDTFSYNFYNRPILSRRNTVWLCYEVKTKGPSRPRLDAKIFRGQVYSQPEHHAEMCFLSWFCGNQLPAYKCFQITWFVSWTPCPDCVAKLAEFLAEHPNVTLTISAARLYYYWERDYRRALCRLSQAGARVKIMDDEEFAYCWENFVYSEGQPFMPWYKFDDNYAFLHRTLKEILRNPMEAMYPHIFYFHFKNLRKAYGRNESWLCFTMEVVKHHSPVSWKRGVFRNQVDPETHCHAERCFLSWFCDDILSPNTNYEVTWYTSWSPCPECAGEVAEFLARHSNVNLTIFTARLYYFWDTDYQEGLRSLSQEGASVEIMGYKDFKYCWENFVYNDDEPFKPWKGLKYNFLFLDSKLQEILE", "assay": "qHTS for inhibitors of Vif-A3F interactions: Cherry picks; also: nearly all actives have a fitted effect of over 70% in size;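 as to max response: % of control where 0% means no effect; active compounds raise eYFP fluorescence by blocking Vif-driven A3F loss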", "conditions": "HeLa A3F-eYFP + Vif (tagged APOBEC3F with the HIV-1 protein that degrades it), eYFP fluorescence, 24 h", "method_in_brief": "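HeLa cells stably expressing A3F-eYFP plus Vif, cultured overnight, then exposed to compounds at several concentrations for 24 h at 37 deg C. Reduced Vif-driven degradation read as rising eYFP fluorescence (488 nm ex/500-530 nm em) by laser-scanning cytometry; MG132 as positive control.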", "units": {"max response": "%"}, "values": [{"smiles": "CC(NC(=S)Nc1cccc(C(F)(F)F)c1)C(C)(C)C", "note": "(configuration not stated)", "max response": 1.09}, {"smiles": "Cc1[nH][nH]c(=O)c1C(c1c(C)[nH][nH]c1=O)c1cn(Cc2ccccc2Cl)c2ccccc12", "max response": -24.8}, {"smiles": "COc1cc(/C=C(\\C#N)c2nc3ccc(C)cc3[nH]2)ccc1OC(C)C", "Potency": "20.6 µM (active)"}, {"smiles": "Cc1ccc2nc(/C(C#N)=C/c3ccc(O)c(O)c3)[nH]c2c1", "Potency": "15.8 µM (active)"}, {"smiles": "C=CCNC(=S)N/N=C/c1ccc(C)cc1C", "max response": -2.08}, {"smiles": "O=[N+]([O-])c1ccc(N/N=C/c2c[nH]c3ccccc23)cc1", "Potency": "14.6 µM (active)"}, {"smiles": "COc1ccccc1NS(=O)(=O)c1cc([N+](=O)[O-])ccc1N/N=C/c1c(C)[nH]c2ccccc12", "Potency": "1.98 µM (active)"}, {"smiles": "O=C(N/N=C/c1c[nH]c2ccccc12)C1COc2ccccc2O1", "note": "(configuration not stated)", "max response": 4.43}, {"smiles": "Cc1[nH]c2ccccc2c1/C=N/Nc1ccc([N+](=O)[O-])cc1", "Potency": "18.4 µM (active)"}, {"smiles": "CCN(CC)c1ccc(NC(=O)c2ccc(=O)[nH]c2)cc1S(=O)(=O)Nc1ccccc1OC", "max response": -20.2}, {"smiles": "COc1ccccc1NS(=O)(=O)c1cc([N+](=O)[O-])ccc1N/N=C/c1c[nH]c2ccccc12", "Potency": "13 µM (active)"}, {"smiles": "CCCCn1c(N)c(N(CCC(C)C)C(=O)c2ccc([N+](=O)[O-])o2)c(=O)[nH]c1=O", "max response": 0.229}, {"smiles": "CC(CC(=O)Nc1ccc2c(c1)c(=O)n(C)n2-c1ccccc1)c1ccccc1", "note": "(configuration not stated)", "Potency": "4.98 µM (active)"}, {"smiles": "Cc1ccc(NC(=S)N=Nc2c(O)n(C)c3ccc(S(=O)(=O)N4CCOCC4)cc23)cc1", "max response": 3.82}, {"smiles": "COc1ccc2cc(-c3nc(Cl)c4c5c(sc4n3)CC(C)CC5)c(=O)oc2c1", "note": "(configuration not stated)", "Potency": "5.8 µM (active)"}, {"smiles": "COc1ccc(OC)c(/C=C/c2nc3ccccc3[nH]c2=O)c1", "Potency": "18.4 µM (active)"}, {"smiles": "Cc1cc(-c2ccccc2)c2c3c(c(-c4ccccc4)n2n1)c(=O)n(C)c(=O)n3C", "max response": -9.86}, {"smiles": "Cc1nc2ccc(NC(=O)c3cc(S(=O)(=O)N(C)c4ccccc4)ccc3Cl)cc2s1", "max response": -11.3}, {"smiles": "COc1ccc(OC)c2sc(NC(=O)CCS(=O)(=O)c3ccccc3)nc12", "max response": -17.2}, {"smiles": "Cc1cc(C(F)(F)F)c(C#N)c(SCC(=O)Nc2nc3ccccc3s2)n1", "Potency": "20.6 µM (active)"}, {"smiles": "Cc1c(=O)n(OCc2ccc(Cl)cc2)c2ccccc2[n+]1[O-]", "max response": -8.69}, {"smiles": "O=C1/C(=C/c2ccc(O)cc2)SC(=S)N1CC1CCCO1", "note": "(configuration not stated)", "max response": 5.6}, {"smiles": "S=C(Nc1cccc2ccccc12)NN1CCCCCC1", "max response": 0.0404}, {"smiles": "Cn1c(=O)c(N)c2c3c(c(Br)ccc31)C(=O)c1ccccc1-2", "max response": 0.0476}, {"smiles": "CC(C)(C)C(=O)c1sc2nc(-c3cccs3)cc(C(F)(F)F)c2c1N", "Potency": "1.03 µM (active)"}, {"smiles": "CCN(CC)c1ccc2cc(-c3nnc(-c4cccc(Cl)c4)o3)c(=O)oc2c1", "Potency": "0.58 µM (active)"}, {"smiles": "CC(C)COc1ccc(C(=O)N/C(=C/c2cccc([N+](=O)[O-])c2)C(=O)O)cc1", "max response": -0.401}, {"smiles": "CN(C)c1ccc(/C=C/c2cc(/C=C/c3ccc(N(C)C)cc3)c3ccccc3n2)cc1", "Potency": "7.31 µM (active)"}, {"smiles": "O=C(c1ccccn1)C1CCCN(Cc2cn[nH]c2-c2cc3ccccc3o2)C1", "note": "(configuration not stated)", "max response": 1.54}, {"smiles": "Cc1cc(NC(=O)Nc2nnc(N(C)Cc3ccccc3)s2)ccc1Br", "max response": -0.38}, {"smiles": "Cc1ccc(C(=O)O)cc1Nc1nc2ccccc2n2nnnc12", "max response": -4.15}, {"smiles": "CCOC(=O)Nc1cc2c(c(N)n1)N=C(c1ccccc1)CN2", "Potency": "0.0259 µM (active)"}, {"smiles": "N#C/C(=C/c1ccc(-c2ccc([N+](=O)[O-])cc2)o1)C(=O)Nc1nc(-c2cccs2)cs1", "max response": -8.39}, {"smiles": "CN(C)c1ccc(/C=C/c2ccnc3ccccc23)cc1", "Potency": "13 µM (active)"}, {"smiles": "O=C1/C(=C/c2ccc(O)cc2)SC(=S)N1Cc1cccnc1", "max response": -10.2}, {"smiles": "O=[N+]([O-])c1cc(O)c2ncccc2c1", "max response": -7.28}, {"smiles": "N#C/C(=C/c1ccc(N2CCOCC2)o1)C(=O)NC1CCCCC1", "Potency": "16.4 µM (active)"}, {"smiles": "CCN1/C(=C/c2ccc3ccccc3[n+]2CC)C=Cc2ccccc21", "max response": -17}, {"smiles": "CC(C)(C)NC(=S)N/N=C\\c1ccc(-c2ccc([N+](=O)[O-])cc2)o1", "Potency": "14.6 µM (active)"}, {"smiles": "O=C(O)c1ccc(N/N=C/C(Br)=C/c2ccccc2)cc1", "max response": -18.2}, {"smiles": "COC(=O)c1[nH]c2c(c1C(=O)OC)CCc1ccccc1-2", "max response": -7.85}, {"smiles": "Cc1ccccc1C1CC(c2cccs2)=NN1S(C)(=O)=O", "note": "(configuration not stated)", "max response": -5.18}, {"smiles": "COc1ccc(NC(=S)Nc2ncccc2C)c(OC)c1", "max response": 0.806}, {"smiles": "CN(C)c1ccc(/C=C2\\SC(=S)N(Nc3ncc(C(F)(F)F)cc3Cl)C2=O)cc1", "Potency": "5.8 µM (active)"}, {"smiles": "COc1ccc(OC)c(NC(=O)Cn2cnc3onc(-c4ccc(Cl)cc4)c3c2=O)c1", "max response": -18}, {"smiles": "O=C(Cc1nc2ccccc2[nH]c1=O)c1ccc(Cl)cc1", "Potency": "18.4 µM (active)"}, {"smiles": "Cc1cc(C)cc(NC(=O)Cn2cc(C(=O)C3CCCCC3)c3ccccc32)c1", "Potency": "18.4 µM (active)"}, {"smiles": "C/C(=N\\NC(=O)c1cc(C)nc2ccccc12)c1ccncc1", "max response": -5.92}, {"smiles": "COc1ccc(-c2cc(NC=O)c3ncc(-c4ccc(OC)c(OC)c4)n3c2)cc1OC", "Potency": "7.04 µM (active)"}, {"smiles": "CS(=O)(=O)Nc1ccc(C2=NN(S(=O)(=O)c3ccccc3)C(c3cccs3)C2)cc1", "note": "(configuration not stated)", "max response": -22.9}, {"smiles": "COc1cc(/C=C2/SC(=Nc3ccc(O)cc3)NC2=O)ccc1O", "Potency": "16.4 µM (active)"}, {"smiles": "O=C(O)CSc1c2ccccc2cc2ccccc12", "max response": -4.37}, {"smiles": "Cc1ccc(CSc2nc(-c3ccc(C(C)(C)C)cc3)nc3cc(=O)[nH]n23)cc1", "max response": -0.911}, {"smiles": "CCOC(=O)c1ccc(NC(=S)NC(=O)C2CCCC2)cc1", "max response": -3.01}, {"smiles": "CC1(C(=O)NCc2cccs2)Cc2c(-c3ccc(C(N)=O)cc3)ccnc2O1", "note": "(configuration not stated)", "max response": -27}, {"smiles": "CC12CC3CC(C)(C1)CC(C(=O)NC(=S)N1CCOCC1)(C3)C2", "max response": 4.69}, {"smiles": "CCc1cc(/C=C/c2ccnc3ccccc23)ccc1N(C)C", "Potency": "14.6 µM (active)"}]}]}
